About 7,900 targets were measured; listed, in parts, are those with a hit and a random draw of the rest. About 0.6% of all pairs of compound and target were hits.

Sequence of UniProt Q7L2J0 (Q7L2J0 whole entry, looked up): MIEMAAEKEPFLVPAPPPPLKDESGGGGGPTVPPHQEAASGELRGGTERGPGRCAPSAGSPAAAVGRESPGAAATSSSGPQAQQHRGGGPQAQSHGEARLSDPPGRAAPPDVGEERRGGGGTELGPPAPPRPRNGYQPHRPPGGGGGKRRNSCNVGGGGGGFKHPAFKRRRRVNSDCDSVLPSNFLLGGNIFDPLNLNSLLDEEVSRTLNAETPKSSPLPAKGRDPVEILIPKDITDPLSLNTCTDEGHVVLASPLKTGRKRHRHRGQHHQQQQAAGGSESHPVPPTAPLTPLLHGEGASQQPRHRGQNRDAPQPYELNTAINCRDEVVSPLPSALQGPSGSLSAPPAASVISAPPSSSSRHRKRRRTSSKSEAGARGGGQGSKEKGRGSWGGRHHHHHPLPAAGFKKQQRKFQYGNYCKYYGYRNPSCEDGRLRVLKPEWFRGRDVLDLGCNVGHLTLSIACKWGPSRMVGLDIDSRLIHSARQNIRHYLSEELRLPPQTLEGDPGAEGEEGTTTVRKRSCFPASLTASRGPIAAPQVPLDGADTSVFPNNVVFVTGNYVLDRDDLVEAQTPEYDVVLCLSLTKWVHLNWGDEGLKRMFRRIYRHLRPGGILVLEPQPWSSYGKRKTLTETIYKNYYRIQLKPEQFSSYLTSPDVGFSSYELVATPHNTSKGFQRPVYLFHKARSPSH
Sequence of UniProt Q8IWA4 (Q8IWA4 whole entry, looked up): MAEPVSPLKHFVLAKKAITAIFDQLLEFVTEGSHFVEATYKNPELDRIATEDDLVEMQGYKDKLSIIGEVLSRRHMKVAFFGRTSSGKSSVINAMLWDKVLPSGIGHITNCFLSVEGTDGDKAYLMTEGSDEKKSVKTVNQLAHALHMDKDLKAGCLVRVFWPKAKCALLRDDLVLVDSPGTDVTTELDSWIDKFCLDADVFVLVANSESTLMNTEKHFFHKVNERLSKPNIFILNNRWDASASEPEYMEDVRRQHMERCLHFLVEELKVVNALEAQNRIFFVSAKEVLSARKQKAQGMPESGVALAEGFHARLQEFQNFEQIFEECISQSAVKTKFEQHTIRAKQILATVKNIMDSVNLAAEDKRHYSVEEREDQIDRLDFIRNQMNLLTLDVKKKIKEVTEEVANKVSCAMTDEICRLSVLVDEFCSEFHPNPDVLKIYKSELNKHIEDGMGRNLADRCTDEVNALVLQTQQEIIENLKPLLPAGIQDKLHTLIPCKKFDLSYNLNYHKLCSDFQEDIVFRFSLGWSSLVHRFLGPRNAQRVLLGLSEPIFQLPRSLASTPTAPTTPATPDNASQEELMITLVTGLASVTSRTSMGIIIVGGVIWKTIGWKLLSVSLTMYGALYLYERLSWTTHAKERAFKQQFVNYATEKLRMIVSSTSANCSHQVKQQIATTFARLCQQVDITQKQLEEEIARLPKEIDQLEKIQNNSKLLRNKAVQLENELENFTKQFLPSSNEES
Sequence of UniProt Q9UI26 (Q9UI26 whole entry, looked up): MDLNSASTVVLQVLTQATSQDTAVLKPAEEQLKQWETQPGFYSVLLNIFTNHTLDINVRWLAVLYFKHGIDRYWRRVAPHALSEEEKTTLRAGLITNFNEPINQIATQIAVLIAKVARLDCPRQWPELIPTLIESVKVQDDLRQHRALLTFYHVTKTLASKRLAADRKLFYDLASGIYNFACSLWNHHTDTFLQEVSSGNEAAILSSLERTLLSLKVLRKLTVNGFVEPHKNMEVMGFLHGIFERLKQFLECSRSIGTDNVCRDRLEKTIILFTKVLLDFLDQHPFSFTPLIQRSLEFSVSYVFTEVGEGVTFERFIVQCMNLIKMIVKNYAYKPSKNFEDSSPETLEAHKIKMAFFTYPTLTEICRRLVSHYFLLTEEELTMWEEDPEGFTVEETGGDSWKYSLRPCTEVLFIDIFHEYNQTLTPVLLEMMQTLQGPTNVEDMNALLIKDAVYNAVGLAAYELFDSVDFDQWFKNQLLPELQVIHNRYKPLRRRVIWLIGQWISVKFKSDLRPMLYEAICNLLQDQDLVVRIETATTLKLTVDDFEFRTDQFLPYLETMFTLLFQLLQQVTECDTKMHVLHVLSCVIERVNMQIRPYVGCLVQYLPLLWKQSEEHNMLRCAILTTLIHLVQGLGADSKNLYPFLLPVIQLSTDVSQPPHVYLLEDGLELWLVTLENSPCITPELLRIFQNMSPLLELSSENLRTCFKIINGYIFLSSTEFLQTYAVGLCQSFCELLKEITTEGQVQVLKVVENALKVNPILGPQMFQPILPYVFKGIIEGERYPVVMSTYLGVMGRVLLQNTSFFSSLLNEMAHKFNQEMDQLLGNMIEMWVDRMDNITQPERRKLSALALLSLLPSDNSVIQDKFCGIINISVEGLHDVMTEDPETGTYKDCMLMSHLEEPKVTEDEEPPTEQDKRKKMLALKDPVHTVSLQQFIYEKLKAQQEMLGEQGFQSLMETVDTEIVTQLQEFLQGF
Sequence of UniProt P32019 (P32019 whole entry, looked up): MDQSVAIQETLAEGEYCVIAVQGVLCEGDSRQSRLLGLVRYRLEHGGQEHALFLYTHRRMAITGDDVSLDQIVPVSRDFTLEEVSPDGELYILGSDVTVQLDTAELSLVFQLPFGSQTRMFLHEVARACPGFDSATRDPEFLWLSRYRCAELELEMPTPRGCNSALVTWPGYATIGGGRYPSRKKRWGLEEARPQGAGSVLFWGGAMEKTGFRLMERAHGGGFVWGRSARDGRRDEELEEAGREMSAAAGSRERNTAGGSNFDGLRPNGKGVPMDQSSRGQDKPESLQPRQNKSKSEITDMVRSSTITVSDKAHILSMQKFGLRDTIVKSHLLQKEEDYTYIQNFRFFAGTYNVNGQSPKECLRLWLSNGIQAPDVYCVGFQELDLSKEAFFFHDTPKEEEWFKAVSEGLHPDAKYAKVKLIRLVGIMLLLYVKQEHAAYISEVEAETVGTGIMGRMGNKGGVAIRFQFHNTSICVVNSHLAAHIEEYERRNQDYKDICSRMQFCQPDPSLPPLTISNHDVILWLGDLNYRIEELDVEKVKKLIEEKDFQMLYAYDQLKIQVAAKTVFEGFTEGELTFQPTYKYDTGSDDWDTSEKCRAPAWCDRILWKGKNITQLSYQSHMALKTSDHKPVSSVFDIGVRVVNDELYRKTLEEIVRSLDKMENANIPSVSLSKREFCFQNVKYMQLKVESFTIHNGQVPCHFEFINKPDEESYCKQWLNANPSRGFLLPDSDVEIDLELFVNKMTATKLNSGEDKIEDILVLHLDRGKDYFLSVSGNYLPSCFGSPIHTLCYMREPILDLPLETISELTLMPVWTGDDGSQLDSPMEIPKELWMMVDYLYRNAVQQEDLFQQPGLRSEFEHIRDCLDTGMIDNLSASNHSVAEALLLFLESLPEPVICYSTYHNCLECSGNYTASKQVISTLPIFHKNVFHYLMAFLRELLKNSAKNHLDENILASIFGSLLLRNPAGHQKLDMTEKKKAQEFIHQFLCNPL
Sequence of UniProt O95232 (O95232 whole entry, looked up): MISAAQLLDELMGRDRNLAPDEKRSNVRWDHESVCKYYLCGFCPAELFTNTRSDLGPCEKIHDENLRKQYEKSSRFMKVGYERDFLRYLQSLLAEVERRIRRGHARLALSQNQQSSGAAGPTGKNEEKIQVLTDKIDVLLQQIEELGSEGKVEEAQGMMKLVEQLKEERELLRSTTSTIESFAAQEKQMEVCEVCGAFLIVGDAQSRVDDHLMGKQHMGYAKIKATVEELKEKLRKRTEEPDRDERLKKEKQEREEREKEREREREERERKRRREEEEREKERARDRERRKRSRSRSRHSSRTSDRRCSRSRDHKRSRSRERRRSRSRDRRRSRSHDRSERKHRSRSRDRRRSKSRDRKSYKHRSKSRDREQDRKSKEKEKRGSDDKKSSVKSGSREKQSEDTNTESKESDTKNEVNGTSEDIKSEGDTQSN
Sequence of UniProt P13473 (P13473 whole entry, looked up): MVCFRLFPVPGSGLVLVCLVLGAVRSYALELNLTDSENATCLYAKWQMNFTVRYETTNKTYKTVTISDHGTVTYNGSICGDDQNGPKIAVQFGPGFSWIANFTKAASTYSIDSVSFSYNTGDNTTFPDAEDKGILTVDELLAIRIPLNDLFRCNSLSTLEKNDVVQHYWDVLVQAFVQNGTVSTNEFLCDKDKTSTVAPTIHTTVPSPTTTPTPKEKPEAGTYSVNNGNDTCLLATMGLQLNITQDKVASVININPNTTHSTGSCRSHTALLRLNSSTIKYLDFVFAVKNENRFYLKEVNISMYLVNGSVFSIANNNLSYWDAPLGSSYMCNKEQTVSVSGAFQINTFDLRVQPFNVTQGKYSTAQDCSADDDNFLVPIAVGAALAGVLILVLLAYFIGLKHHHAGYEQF
Sequence of UniProt O43766 (O43766 whole entry, looked up): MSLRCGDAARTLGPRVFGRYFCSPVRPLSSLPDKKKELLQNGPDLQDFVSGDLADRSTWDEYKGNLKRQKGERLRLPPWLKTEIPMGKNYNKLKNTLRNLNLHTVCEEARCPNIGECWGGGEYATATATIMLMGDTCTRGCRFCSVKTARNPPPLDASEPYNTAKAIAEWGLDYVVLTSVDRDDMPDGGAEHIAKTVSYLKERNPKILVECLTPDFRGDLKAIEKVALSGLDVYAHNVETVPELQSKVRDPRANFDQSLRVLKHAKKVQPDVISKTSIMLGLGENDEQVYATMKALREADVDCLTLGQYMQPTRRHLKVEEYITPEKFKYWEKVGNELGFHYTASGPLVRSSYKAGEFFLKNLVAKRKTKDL
Sequence of UniProt Q8IYU8 (Q8IYU8 whole entry, looked up): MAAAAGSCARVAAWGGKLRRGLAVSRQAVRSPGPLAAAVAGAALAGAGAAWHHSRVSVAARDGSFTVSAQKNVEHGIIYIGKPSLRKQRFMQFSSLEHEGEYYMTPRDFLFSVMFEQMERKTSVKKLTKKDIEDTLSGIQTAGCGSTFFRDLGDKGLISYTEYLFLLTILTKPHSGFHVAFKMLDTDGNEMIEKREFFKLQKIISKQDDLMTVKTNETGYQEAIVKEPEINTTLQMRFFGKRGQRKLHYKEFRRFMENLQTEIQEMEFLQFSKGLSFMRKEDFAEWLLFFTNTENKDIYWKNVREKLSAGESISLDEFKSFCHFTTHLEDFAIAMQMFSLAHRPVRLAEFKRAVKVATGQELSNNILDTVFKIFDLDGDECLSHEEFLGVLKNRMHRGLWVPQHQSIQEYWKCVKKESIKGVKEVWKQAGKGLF

Compound in the assay: Cc1cccc(CC(=O)N2CCc3c2ccc(-c2cn(C)c4ncnc(N)c24)c3F)n1
Description: log2 fold change, soluble protein after heating vs DMSO (PISA); higher = thermal stabilisation; K562 cells, 10 uM, 30 min; active = over 0.2 and 3.5 SD of the protein, either way, in both replicates (recomputed). In short, it runs like this:
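Aliquots of K562 cells (2×10^6 cells/mL) treated with 10 μM compound for 30 min were heated for 3 min over 48°C-58°C. After pooling and extraction in PBS with 0.5% NP-40 at 4°C, soluble protein from a 21,000xg, 90 min spin was quantified by TMTpro 16plex LC-MS/MS with channel sums equalised. Thermal stability is expressed against control samples, from duplicates, as a log2 fold change.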
For MIEF1 (UniProt Q9NQG6), the log2 fold change is 0.006 (inactive).
The same measure for LDAH isoform 2 (UniProt Q9H6V9): -0.027 (inactive); for MAPKAPK2 (UniProt P49137): 0.017 (inactive).
The same measure for LIAS (UniProt O43766): -0.079 (inactive); for MFSD5 isoform 2 (UniProt Q6N075): 0.009 (inactive).
Regarding LARP4B (UniProt Q92615), the log2 fold change is -0.025 (inactive).
In the case of LAMP2 (UniProt P13473), the log2 fold change was -0.051 (inactive).
Consider MAGEC2 (UniProt Q9UBF1), for which the log2 fold change was -0.065 (inactive).
The same measure for IGFBP4 (UniProt P22692): -0.173 (inactive); for ILF3 isoform 7 (UniProt Q12906): -0.028 (inactive).
The same measure for LTV1 (UniProt Q96GA3): -0.039 (inactive); for MICU2 (UniProt Q8IYU8): 0.092 (inactive); for MCUR1 (UniProt Q96AQ8): 0 (inactive).
As for KDM1A isoform 2 (UniProt O60341), the log2 fold change is 0.014 (inactive).
Turning to LEMD2 (UniProt Q8NC56), the log2 fold change is -0.008 (inactive).
The same measure for LRRFIP1 (UniProt Q32MZ4): -0.043 (inactive).
LPIN1 isoform 7 (UniProt Q14693): the log2 fold change is 0.051 (inactive).
Consider MFN1 (UniProt Q8IWA4), for which the log2 fold change was -0.034 (inactive).
The same measure for KIF1B isoform 4 (UniProt O60333): -0.004 (inactive).
With MFGE8 (UniProt Q08431), the log2 fold change was 0.002 (inactive).
As to MCCC2 (UniProt Q9HCC0), the log2 fold change is -0.062 (inactive).
The same measure for MICU1 isoform 3 (UniProt Q9BPX6): 0.106 (inactive).
The same measure for LARP1 (UniProt Q6PKG0): 0.024 (inactive).
The same measure for MEPCE (UniProt Q7L2J0): 0.065 (inactive).
As for MAD2L1 (UniProt Q13257), the log2 fold change was 0.018 (inactive).
As for KCTD2 (UniProt Q14681), the log2 fold change was -0.845 (active).
Regarding LYPLA2 (UniProt O95372), the log2 fold change is 0.007 (inactive).
Take INPP5B (UniProt P32019): the log2 fold change is -0.059 (inactive).
The same measure for IPO11 isoform 2 (UniProt Q9UI26): 0.045 (inactive); for MARCKS (UniProt P29966): -0.133 (inactive); for KIF2C (UniProt Q99661): 0.122 (inactive).
LPCAT3 (UniProt Q6P1A2): the log2 fold change was 0.063 (inactive).
As for KTN1 (UniProt Q86UP2), the log2 fold change is 0.013 (inactive).
On to MIF (UniProt P14174), for which the log2 fold change was 0.034 (inactive).
Take LUC7L3 (UniProt O95232): the log2 fold change was -0.001 (inactive).
As to LUC7L (UniProt Q9NQ29), the log2 fold change is -0.046 (inactive).
As to KPNA1 (UniProt P52294), the log2 fold change was -0.02 (inactive).
Regarding KSR1 (UniProt Q8IVT5), the log2 fold change is -0.052 (inactive).
The same measure for MAP2K2 (UniProt P36507): 0.007 (inactive).

The values above are taken from the supplement of paper PMC10849652.
